Results as given in PubChem BioAssay (NCATS).
Records with an inconclusive call do not appear. Activity calls are given as the source filed them. Unless noted, calls follow the shape of the dose curve; as a rule, active = well fitted curve in the direction sought with a large enough effect; inconclusive = small, poorly fitted or top-dose-only effect, or another doubt; inactive = no such curve, though single readings can be large; an effect the other way counts as inactive or inconclusive.

What was measured:
[1] = molecular target: Thyrotropin receptor (Homo sapiens) (UniProt P16473); assay: qHTS Assay for Antagonists of the Thyroid Stimulating Hormone Receptor (AID 488980); also: series mostly up to about 58 µM; 0% is about no effect
Chain of Thyrotropin receptor (Homo sapiens) (P16473 whole entry, looked up): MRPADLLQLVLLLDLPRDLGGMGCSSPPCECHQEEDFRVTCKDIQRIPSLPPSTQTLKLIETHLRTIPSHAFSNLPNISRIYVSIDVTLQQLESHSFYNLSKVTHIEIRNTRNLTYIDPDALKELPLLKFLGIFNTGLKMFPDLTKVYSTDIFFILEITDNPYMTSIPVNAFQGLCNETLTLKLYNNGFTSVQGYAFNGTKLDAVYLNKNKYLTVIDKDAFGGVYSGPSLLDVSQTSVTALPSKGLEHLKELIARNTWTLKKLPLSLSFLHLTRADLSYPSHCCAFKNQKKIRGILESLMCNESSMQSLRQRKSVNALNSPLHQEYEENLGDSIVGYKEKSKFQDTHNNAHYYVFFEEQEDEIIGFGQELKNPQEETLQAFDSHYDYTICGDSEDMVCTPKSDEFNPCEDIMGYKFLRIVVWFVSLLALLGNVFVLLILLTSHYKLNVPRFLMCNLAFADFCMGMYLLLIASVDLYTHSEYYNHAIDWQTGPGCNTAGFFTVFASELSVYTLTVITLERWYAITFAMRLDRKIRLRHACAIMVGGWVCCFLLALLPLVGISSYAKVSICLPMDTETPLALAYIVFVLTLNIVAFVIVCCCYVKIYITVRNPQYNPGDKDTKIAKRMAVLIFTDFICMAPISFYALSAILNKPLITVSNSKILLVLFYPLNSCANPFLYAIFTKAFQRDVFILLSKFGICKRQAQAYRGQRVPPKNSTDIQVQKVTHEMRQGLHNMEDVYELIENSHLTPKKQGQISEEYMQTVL
How it was run: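 Inhibition of TSH-stimulated cAMP accumulation was quantified by homogeneous time-resolved FRET in TSHR-transfected HEK293 cells. Agonist: TSH, 4 nM final (EC80).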

[2] = molecular target: D(1A) dopamine receptor (Homo sapiens) (UniProt P21728); assay: HTS Assay for Allosteric Agonists of the Human D1 Dopamine Receptor: Primary Screen for Agonists (AID 488981); also: 0% is about no effect
Chain of D(1A) dopamine receptor (Homo sapiens) (P21728 whole entry, looked up): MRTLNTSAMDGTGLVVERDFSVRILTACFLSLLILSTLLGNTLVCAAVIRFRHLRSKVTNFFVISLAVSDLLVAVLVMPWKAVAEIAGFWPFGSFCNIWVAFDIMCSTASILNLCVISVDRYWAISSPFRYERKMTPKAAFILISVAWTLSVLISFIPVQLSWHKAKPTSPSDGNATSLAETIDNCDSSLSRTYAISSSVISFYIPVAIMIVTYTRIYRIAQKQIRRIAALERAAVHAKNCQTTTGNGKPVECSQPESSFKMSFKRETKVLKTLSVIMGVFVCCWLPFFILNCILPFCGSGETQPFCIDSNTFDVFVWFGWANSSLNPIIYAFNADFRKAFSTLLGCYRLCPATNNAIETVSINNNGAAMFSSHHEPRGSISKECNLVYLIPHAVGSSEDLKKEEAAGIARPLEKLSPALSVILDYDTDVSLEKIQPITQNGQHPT
How it was run: (§1)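 Calcium flux in an inducible, force-coupled HEK293 Trex D1 line (overnight at 30 C): agonist mode is the 180 s kinetic read after compound; potentiator mode is the following 180 s read after dopamine at EC20.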

[3] = molecular target: D(1A) dopamine receptor (Homo sapiens) (UniProt P21728); assay: HTS Assay for Allosteric Agonists of the Human D1 Dopamine Receptor: Primary Screen for Potentiators (AID 488982); also: 0% is about no effect
How it was run: as §1

[4] = molecular target: D(1A) dopamine receptor (Homo sapiens) (UniProt P21728); assay: HTS Assay for Allosteric Agonists of the Human D1 Dopamine Receptor: Primary Screen for Antagonists (AID 488983);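 also: calcium flux response to an EC80 dopamine challenge measured with no-wash dye; % is scaled to controls: 0 for no effect and ±100 for the full control effect; nearly all actives have a fitted effect of over 65% in size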
How it was run: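 Screening of inducible HEK293 T-REx D1 cells: compound first, EC80 dopamine 180 s later, each phase read kinetically for calcium over 180 s.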

[5] = Validation screen for small molecules that induce genotoxicity in human embryonic kidney (HEK293T) cells expressing luciferase-tagged ELG1 (AID 493106); also: 0% is about no effect
How it was run: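 Reporter-gene quantitative HTS in HEK293T cells carrying luciferase-tagged ELG1, whose level climbs under genotoxic stress. Compound exposure lasts 16 hr at 37 °C before luciferase detection.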

[6] = molecular target: ATPase family AAA domain-containing protein 5 (Homo sapiens) (UniProt Q96QE3); assay: Validation screen for small molecules that inhibit ELG1-dependent DNA repair in human embryonic kidney (HEK293T) cells expressing luciferase-tagged ELG1 (AID 493107);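 also: cells co-treated with the DNA-damaging agent 5-fluorouridine alongside compound; series mostly up to about 46 µM; % is scaled to controls: 0 for no effect and ±100 for the full control effect; inhibitors lower the ELG1-luciferase luminescence signal; nearly all actives have a fitted effect of over 70% in size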
Chain of ATPase family AAA domain-containing protein 5 (Homo sapiens) (Q96QE3 whole entry, looked up, the tested form may be a part): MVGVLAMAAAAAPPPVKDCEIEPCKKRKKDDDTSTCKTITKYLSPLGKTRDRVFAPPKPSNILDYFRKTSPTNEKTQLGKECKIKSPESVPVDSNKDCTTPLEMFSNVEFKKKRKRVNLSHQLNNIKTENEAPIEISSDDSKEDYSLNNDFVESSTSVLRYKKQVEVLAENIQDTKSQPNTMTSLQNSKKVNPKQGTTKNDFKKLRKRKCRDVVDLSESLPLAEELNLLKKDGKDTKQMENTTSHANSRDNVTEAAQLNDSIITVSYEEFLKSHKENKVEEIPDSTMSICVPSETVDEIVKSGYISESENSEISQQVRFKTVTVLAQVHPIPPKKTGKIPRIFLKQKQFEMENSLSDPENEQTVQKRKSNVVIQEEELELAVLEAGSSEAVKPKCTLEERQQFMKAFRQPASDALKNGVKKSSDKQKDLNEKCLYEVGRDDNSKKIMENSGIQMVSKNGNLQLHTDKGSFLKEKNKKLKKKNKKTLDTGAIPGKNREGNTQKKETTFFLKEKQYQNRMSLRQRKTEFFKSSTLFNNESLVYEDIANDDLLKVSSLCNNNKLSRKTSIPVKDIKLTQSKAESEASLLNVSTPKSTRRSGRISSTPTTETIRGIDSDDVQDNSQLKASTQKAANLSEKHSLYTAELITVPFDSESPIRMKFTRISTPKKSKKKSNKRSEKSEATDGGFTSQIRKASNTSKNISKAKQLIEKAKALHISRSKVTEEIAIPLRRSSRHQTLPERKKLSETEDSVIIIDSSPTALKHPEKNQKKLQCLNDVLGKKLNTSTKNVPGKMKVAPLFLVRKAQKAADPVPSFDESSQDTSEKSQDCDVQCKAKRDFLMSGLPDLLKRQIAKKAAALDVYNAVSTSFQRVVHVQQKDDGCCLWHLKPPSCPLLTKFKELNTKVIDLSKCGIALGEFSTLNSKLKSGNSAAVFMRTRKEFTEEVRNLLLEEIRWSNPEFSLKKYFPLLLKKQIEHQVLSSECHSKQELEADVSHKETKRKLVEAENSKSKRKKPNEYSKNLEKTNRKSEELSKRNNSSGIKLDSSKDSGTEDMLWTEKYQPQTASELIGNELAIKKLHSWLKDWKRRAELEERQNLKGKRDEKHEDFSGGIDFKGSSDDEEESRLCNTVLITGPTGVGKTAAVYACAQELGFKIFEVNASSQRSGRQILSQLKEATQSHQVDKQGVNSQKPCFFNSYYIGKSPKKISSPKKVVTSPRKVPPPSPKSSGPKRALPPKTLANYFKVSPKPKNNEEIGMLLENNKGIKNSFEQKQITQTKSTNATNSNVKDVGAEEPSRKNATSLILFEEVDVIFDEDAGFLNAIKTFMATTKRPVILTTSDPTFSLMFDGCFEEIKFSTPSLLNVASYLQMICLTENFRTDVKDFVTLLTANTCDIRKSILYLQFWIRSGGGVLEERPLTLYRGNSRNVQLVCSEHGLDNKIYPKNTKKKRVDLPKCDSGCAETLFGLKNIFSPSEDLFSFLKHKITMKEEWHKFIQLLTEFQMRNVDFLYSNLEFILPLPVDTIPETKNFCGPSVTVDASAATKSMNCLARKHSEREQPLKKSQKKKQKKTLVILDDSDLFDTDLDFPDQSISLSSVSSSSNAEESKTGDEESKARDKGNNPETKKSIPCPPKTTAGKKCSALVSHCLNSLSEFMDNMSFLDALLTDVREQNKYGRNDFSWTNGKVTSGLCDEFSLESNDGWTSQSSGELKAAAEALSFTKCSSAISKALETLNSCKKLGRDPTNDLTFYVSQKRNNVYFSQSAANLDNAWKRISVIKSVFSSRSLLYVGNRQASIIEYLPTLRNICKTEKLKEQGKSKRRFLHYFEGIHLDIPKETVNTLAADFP
How it was run: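 Quantitative HTS in HEK293T cells carrying luciferase-tagged ELG1, stimulated with 5-fluorouridine alongside compound for 16 hr. Loss of luciferase signal marks inhibition of ELG1 response.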

[7] = molecular target: Thyrotropin-releasing hormone receptor (Homo sapiens) (UniProt P34981); assay: qHTS for Small Molecule Agonists and Allosteric Enhancers of Human TRH Receptor: Validation Screen for Agonists (AID 493127;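 active = calcium activation more than 3 SD above the typical response in the agonist read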;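 also: intracellular calcium rise by fluo-8 fluorescence before TRH EC20 addition; 0% is about no effect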); conditions: TRH receptor agonist cell assay; at 2 µM; stronger effect = higher value
How it was run: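 Gq-coupled calcium mobilization in TRHR cells after compound addition, monitored kinetically with fluo-8 dye on an FDSS reader.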

[8] = Nrf2 qHTS screen for inhibitors: Validation (AID 493153; active = well fitted inhibition curve with a large enough effect in the main read-out, with a control signal flat, not every such curve was filed as active); conditions: viability change: measured here: cytotoxicity max response
How it was run: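 Dose-response validation uses reporter A549 cells with firefly luciferase under an antioxidant response element. Compounds stay on cells 18-24 h at 37°C, and luminescence indicates Nrf2-driven transcription.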

[9] = qHTS for Inhibitors of Cell Surface uPA Generation: Validation Assay (AID 493164);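 also: RAW 264.7 macrophage cells exposed to compound for 18 h; 0% is about no effect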
How it was run: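 RAW 264.7, 4000 cells/well, o/n plating; cpd 7-pt 1:5 dilution 2.45 nM–38.3 uM final; 18 h, 37 C/5% CO2; ATP-Lite, 5 s luminescence exposure.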

[10] = molecular target: Galactokinase (Homo sapiens) (UniProt P51570); assay: qHTS Validation Assay for Inhibitors of Human Galactokinase (GALK) (AID 493189); also: 0% is about no effect
How it was run: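 Enzyme activity is inferred from ATP consumption: human GALK phosphorylates galactose (100 uM) using 35 uM ATP for 1 h at room temperature, and luciferase-based Kinase-Glo Plus reports unconsumed ATP.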

[11] = molecular target: Phosphoglycerate kinase, glycosomal (Trypanosoma brucei brucei) (UniProt P07378); assay: qHTS Validation Assay to Find Inhibitors of Phosphoglycerate Kinase (AID 504547);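 also: control wells lack PGK and mark full inhibition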
Chain of Phosphoglycerate kinase, glycosomal (Trypanosoma brucei brucei) (P07378 whole entry, looked up): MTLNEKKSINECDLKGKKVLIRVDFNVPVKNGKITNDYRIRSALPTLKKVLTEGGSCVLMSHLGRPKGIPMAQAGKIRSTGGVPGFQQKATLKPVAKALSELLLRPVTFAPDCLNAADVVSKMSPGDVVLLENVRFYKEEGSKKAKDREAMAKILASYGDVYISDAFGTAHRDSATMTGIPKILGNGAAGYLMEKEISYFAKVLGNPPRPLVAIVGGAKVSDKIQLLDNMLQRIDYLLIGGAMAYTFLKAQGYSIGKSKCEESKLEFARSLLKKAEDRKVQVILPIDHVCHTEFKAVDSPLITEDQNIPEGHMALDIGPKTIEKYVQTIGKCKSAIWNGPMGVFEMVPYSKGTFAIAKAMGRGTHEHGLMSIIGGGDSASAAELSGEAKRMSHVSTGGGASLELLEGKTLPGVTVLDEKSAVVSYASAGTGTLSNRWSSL
How it was run: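 Inhibition of the enzyme is judged by a Kinase-Glo Plus luminescent signal following a one-hour incubation at room temperature. Because 1,3-BPG is unstable, it is made in situ by GAPDH at 100nM final; no-PGK wells define the baseline.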

[12] = molecular target: phosphoglycerate mutase (Leishmania major) (UniProt Q4Q090); assay: qHTS Validation Assay to Find Inhibitors of Phosphoglycerate Mutase (AID 504548); also: series mostly up to about 58 µM; % is scaled to controls: 0 for no effect and ±100 for the full control effect
How it was run: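 Luminescent end-point read-out via Kinase-GloPlus after a 10-minute development. Reaction: 1.25nM Leishmania major PGAM with substrate and compound, 45 minutes at room temperature in TEA buffer (pH 7.6) with MgCl2 and Tween-20.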

[13] = qHTS for Inhibitors of ATXN expression: Validation (AID 588378); also: series mostly up to about 57 µM; % is scaled to controls: 0 for no effect and ±100 for the full control effect; nearly all actives have a fitted effect of over 75% in size
How it was run: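 After a 2 h attachment and 24 h compound incubation, HEK293-ATXN2-FFLuc wells are read for fluorescence at 405 nm excitation/525 nm emission as a viability measure, then for Bright-Glo luminescence reflecting ATXN2 expression.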

[14] = molecular target: DNA dC->dU-editing enzyme APOBEC-3G (Homo sapiens) (UniProt Q9HC16); assay: qHTS for inhibitors of Vif-A3G interactions: Validation (AID 588379); also: 0% is about no effect
Chain of DNA dC->dU-editing enzyme APOBEC-3G (Homo sapiens) (Q9HC16 whole entry, looked up): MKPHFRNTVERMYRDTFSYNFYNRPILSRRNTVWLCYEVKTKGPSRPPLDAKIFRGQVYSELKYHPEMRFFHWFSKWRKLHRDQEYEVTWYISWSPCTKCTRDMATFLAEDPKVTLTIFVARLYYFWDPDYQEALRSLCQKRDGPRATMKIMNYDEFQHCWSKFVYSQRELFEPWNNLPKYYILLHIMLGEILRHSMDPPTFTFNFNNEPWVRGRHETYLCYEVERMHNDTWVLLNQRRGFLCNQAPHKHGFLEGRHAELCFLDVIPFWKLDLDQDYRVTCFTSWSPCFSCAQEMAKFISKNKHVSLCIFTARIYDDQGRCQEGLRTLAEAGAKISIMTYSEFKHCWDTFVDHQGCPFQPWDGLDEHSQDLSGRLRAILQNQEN
How it was run: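 HeLa cells stably expressing Vif and A3G-eYFP, 700 cells/well, incubated overnight at 37 deg C, then exposed to compound overnight at 37 deg C. Inhibition of Vif-mediated degradation read as increased yellow fluorescence (Ex 488/Em 500-530) by laser-scanning cytometry.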

[15] = molecular target: Voltage-gated inwardly rectifying potassium channel KCNH2 (Homo sapiens) (UniProt Q12809); assay: qHTS Assay for Small Molecule Inhibitors of the Human hERG Channel Activity (AID 588834);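 also: top concentration of the series differs between compounds; % is scaled to controls: 0 for no effect and ±100 for the full control effect; lower thallium flux fluorescence means stronger hERG block; nearly all actives have a fitted effect of over 50% in size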
How it was run: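 Blockade is seen as reduced FluxOR thallium-flux fluorescence in U2OS cells expressing hERG from a BacMam construct, in Opti-MEM with 2% FCS. Concentration-response data fitted to the Hill equation for AC50.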

[16] = molecular target: Glutaminase kidney isoform, mitochondrial (Homo sapiens) (UniProt O94925); assay: qHTS for Inhibitors of Glutaminase (GLS): LOPAC Validation (AID 624146); also: potency is read from the fitted curve at half-maximal effect; nearly all actives have a fitted effect of over 60% in size
Chain of Glutaminase kidney isoform, mitochondrial (Homo sapiens) (O94925 whole entry, looked up, canonical isoform): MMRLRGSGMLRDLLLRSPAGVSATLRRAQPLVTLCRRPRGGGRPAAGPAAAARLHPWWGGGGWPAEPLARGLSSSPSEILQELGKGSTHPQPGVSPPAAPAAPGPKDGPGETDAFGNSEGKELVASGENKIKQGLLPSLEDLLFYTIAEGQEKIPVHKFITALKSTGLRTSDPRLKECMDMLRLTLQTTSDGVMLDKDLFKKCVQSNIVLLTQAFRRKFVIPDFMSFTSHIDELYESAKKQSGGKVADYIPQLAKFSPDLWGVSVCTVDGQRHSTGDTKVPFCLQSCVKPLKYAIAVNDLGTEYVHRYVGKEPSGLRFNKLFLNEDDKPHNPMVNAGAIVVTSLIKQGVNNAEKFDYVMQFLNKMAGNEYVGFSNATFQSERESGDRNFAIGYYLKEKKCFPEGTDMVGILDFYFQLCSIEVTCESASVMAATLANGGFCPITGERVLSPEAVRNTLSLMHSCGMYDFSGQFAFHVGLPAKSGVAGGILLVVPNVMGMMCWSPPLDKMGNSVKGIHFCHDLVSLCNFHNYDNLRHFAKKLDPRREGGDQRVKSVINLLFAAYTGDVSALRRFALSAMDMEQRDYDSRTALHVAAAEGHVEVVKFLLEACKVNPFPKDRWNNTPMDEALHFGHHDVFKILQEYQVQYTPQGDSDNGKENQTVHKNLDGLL
How it was run: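 Read-out is an Amplex red fluorescence increase coupled through glutamate oxidase and HRP, measured before and after 30 min room-temperature incubation. hKGA is in 45 mM KH2PO4 (pH 8.2) with 0.02% Tween-20; glutamine added as 1mM solution.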

[17] = qHTS of Trypanosoma Brucei Inhibitors: LOPAC Validation (AID 624147); also: 0% is about no effect
How it was run: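 ADP (130 uM final) triggers the TbPYK reaction after compound addition; incubation is 45 min at room temperature. Kinase-Glo Plus is then added and luminescence imaged. Normalized data are fitted to concentration-effect curves.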

[18] = molecular target: Glucagon-like peptide 1 receptor (Homo sapiens) (UniProt P43220); assay: qHTS of GLP-1 Receptor Agonists: LOPAC Validation (AID 624148);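 also: luminescence from a luciferase reporter switched on by cAMP; 0% is about no effect; higher luminescence signal means agonism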
Chain of Glucagon-like peptide 1 receptor (Homo sapiens) (P43220 whole entry, looked up): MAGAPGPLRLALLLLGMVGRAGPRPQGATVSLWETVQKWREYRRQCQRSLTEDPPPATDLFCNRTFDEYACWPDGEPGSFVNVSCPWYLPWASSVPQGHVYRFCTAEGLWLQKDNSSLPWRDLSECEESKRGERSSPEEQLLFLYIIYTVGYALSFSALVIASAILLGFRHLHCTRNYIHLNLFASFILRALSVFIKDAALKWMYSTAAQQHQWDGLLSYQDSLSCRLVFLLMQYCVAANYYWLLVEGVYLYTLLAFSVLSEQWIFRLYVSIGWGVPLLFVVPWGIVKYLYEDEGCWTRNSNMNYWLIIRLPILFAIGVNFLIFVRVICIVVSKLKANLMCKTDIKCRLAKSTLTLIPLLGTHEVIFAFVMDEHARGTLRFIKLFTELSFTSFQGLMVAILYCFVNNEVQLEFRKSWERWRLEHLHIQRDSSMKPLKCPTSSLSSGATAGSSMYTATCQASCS
How it was run: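 Agonism scored as increased luciferase luminescence driven by cAMP in HEK293 clones carrying GLP-1R. Cells settled 12 hours, received compound for 4-6 hr at 37 deg C, 5% CO2, and were read after 12 min detection reagent at RT.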

[19] = qHTS of Nrf2 Activators: LOPAC Validation (AID 624149); also: 0% is about no effect
How it was run: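 ARE reporter activation measured in AREc32 firefly luciferase cells after 24 hr compound exposure; Steady-Glo luminescence.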

[20] = HTS Assay for Allosteric Antagonists of the Human D2 Dopamine Receptor: Hit Validation in HTRF (AID 624455);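 also: stable D1 dopamine receptor cell line scored for blocking the D1 response; % is scaled to controls: 0 for no effect and ±100 for the full control effect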
How it was run: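 Signal from an HTRF read-out in D1-expressing stable cells gave hit activity as inhibition of the D1 response.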

N#C/C(=C\c1ccc(O)c(O)c1)C(=O)Nc1ccccc1
inactive: outcome [1] | outcome [2] | outcome [3] | outcome [4] | Potency [5] | Potency [6] | activation [7] 5.88% | outcome [8] | outcome [9] | outcome [10] | Potency [11] | outcome [12] | Potency [13] | Potency [14] | Potency [15] | outcome [17] | outcome [18] | outcome [19] | outcome [20]
active: Potency [16] 631 nM
-12%: viability change [8]
